Screening data deposited in PubChem BioAssay by National Center for Advancing Translational Sciences (NCATS).
Rows were chosen to be rich in hits. Some 17% of all compounds tested hit in one or more screens of this group.
DT40 TDP1 CPT: DT40-hTDP1 cell growth loss with CPT; chicken DT40 Tdp1-/-;hTDP1 cells + 20 nM CPT, ATP luminescence, 48 h; Potency, µM (top dose mostly 46.2 µM), for the others: at the highest dose activity change, negative = growth inhibition, usual class: inhibitors; 420,000 tested, 12% active; AID 686979; further: on the % scale 0 is the no-effect control and ±100 the full control effect; nearly all actives have a fitted effect of over 55% in size
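Chicken DT40 Tdp1-/- cells stably complemented with human TDP1 were seeded at 400 cells/well in medium containing 20 nM camptothecin, exposed to pin-transferred compounds, and grown at 37 °C for at least 48 hr. Viability was read as ATP luminescence.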
TGFb inhibitor: inhibitors of TGF-b signaling | HepG2 CAGA-GFP TGF-b/SMAD3 reporter, GFP fluorescence, 18 h; TGF-beta stimulated, 500 pg/mL final | Potency, µM (top dose mostly 46.1 µM), for the others: at the highest dose activity, negative = inhibition, hits mostly inhibitors | 410,000 tested, 1.2% active | AID 588855; further: on the % scale 0 is the no-effect control and ±100 the full control effect; nearly all actives have a fitted effect of over 65% in size
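Cell-based qHTS in HEPG2 carrying a CAGA-GFP Smad reporter; compounds added before 500 pg/mL final TGF-beta, 18 h incubation at 37 degrees C, GFP fluorescence quantified per cell by imaging cytometry.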
HT1080 IDH1KD tx: kills HT-1080 cells with IDH1 knockdown; HT-1080 IDH1 knockdown viability, ATP luminescence, 48 h; Potency, µM (titrated, usually from 46.1 µM), inactives show at the highest dose activity, negative = toxicity, actives largely listed as cytotoxic; 360,000 tested, 2% active; AID 686971;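 further: 0% = DMSO wells and -100% = cell-free medium wells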
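Knockdown cells (IDH1KD HT-1080) received compounds 2 h after plating at 750 cells/well and were kept 48 h at 37 °C in 5% FBS RPMI. A CellTiter-Glo luminescence read gave % activity for curve fitting.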
HepG2 viability: HepG2 cytotoxicity, counter-screen for TGF-b inhibitors; Potency, µM (highest dose often 46.1 µM), for inactives: at the highest dose activity change, negative = cytotoxicity, most hits filed as cytotoxic; 410,000 tested, 0.76% active; HepG2 CAGA-GFP viability, ATP luminescence, 18 h; AID 588856
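CellTiter-Glo luminescence gave cytotoxicity after 18 hours at 37 degrees C. The cells were HepG2 CAGA-GFP in 1% FBS DMEM, stimulated with 500 pg/mL TGF-beta after compound addition. %Activity was normalised to no-cell wells (complete cell-killing) and DMSO (no toxicity), and curves were fitted and classified.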
HT1080NT lethal: kills 2HG-producing HT-1080-NT fibrosarcoma cells; HT-1080-NT fibrosarcoma viability, CellTiter-Glo ATP luminescence, 48 h; 360,000 tested, 1.6% active; Potency, µM (titrated, usually from 46.1 µM), for inactives: top-dose activity, negative = less viability, usual class: cytotoxic; AID 686970;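 further: NT is the 2HG producing partner of a matched IDH1 knockdown line; 0% = DMSO-treated cells and -100% = media-only wells without cells; nearly all actives have a fitted effect of over 55% in size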
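750 cells/well, RPMI + 5% FBS; 2 h settle, compound pin-transfer, 48 h at 37 degrees C. CellTiter-Glo 10 min RT, luminescence. Normalized to DMSO and media-only wells.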
DT40 TDP1 no CPT: qHTS for Inhibitors of human tyrosyl-DNA phosphodiesterase 1 (TDP1): qHTS in cells in absence of CPT. Potency, µM (top dose mostly 46.2 µM), inactives show at the top dose activity change, negative = growth inhibition, actives largely listed as inhibitors. AID 686978, 2013. DT40 Tdp1-/- hTDP1 cells, no CPT, ATP luminescence, 48 h. 420,000 tested, 15% active; further: on the % scale 0 is the no-effect control and ±100 the full control effect; nearly all actives have a fitted effect of over 55% in size
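Seeded 400 DT40-hTDP1 cells/well (vehicle DMSO, no 20 nM CPT); pinned compounds; ≥48 hr at 37 °C; CellTiter-Glo luminescence as viability measure.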
* = called active by the depositor; u = inconclusive; x = no result given. The call rests on the fitted dose curve; in most records, active means well fitted curve in the direction sought with a large enough effect; inconclusive means small, poorly fitted or top-dose-only effect, or another doubt; inactive means no such curve, though single readings can be large; an effect the other way counts as inactive or inconclusive. Potency means the concentration at half of the fitted maximal effect.

SMILES	DT40 TDP1 CPT	TGFb inhibitor	HT1080 IDH1KD tx	HepG2 viability	HT1080NT lethal	DT40 TDP1 no CPT
CC1CCN(CCNC(=O)c2ccc3c(=O)n(Cc4ccc(Cl)cc4)c(=S)[nH]c3c2)CC1	u	-1.2%	0.0%	-19.2%	-7.8%	u
CC(C)(C)C(=O)N1CCN(c2ccc(NC(=O)c3ccc4c(c3)OCCO4)cc2)CC1	u	7.6%	-10.9%	-11.9%	-7.1%	u
O=C(Nc1ccc2oc(-c3ccncc3)nc2c1)c1c(F)c(F)c(F)c(F)c1F	0.731µM*	-5.9%	-18.4%	-29.8%	-1.3%	1.46µM*
COc1ccc(OC)c(CN2C(=O)CSCC2(C)C(=O)NC(C)C)c1 (centres undefined)	-24.3%	x	19.8%	x	16.3%	-11.4%
CCOc1ccc(Oc2ccc(NS(=O)(=O)c3cc(C(=O)O)ccc3Cl)cc2)cc1	-6.5%	-0.1%	-14.4%	1.2%	-14.4%	20.3%
NC(=O)c1ccsc1NC(=O)c1ccc2c(c1)CCCC2	14.6µM*	u	u	-62.2%	u	u
CCOc1ccc(NC(=O)CN(C)C(=O)Cn2cnc3c2c(=O)n(C)c(=O)n3C)cc1OCC	-11.4%	-7.2%	0.4%	-22.8%	1.0%	-26.8%
COc1ccc(-c2noc(CCC(=O)NCc3cc(Br)ccc3OC)n2)cc1	u	-9.4%	-6.8%	-8.0%	-9.7%	18.4µM*
N/C(=N\OCC(=O)Nc1ccc(F)c(Cl)c1)c1ccccc1	23.1µM*	-20.4%	-10.9%	-32.1%	-21.0%	u
Cn1nc(C(C)(C)C)cc1C(=O)N1CCCC(c2cc(C(=O)NCc3ccccc3)no2)C1 (centres undefined)	20.6µM*	7.1%	4.0%	-7.7%	11.6%	14.6µM*
COc1cccc(CNC(=O)CSCc2cnn(-c3ccccc3)c2-n2cccc2)c1	u	-12.5%	8.4%	-18.9%	7.1%	u
C[C@H]1CN([C@@H](C)CO)S(=O)(=O)c2ccc(C#CC(C)(C)O)cc2O[C@H]1CN(C)Cc1ccccc1	18.4µM*	-15.2%	-8.2%	-43.0%	-13.1%	23.1µM*
O=C(CN1CCC(C(O)(c2ccccc2)c2ccccc2)CC1)Nc1cc(Cl)ccc1Cl	u	-5.5%	-16.5%	-8.0%	-9.3%	20µM*
O=C(Nc1ccc2c(c1)OCO2)c1cc(C2CCCCN2C(=O)c2ccccc2)on1 (centres undefined)	13µM*	-4.7%	1.4%	-4.2%	-20.1%	9.2µM*
COc1cc(NC(=O)c2ccco2)c(C(=O)OCC(=O)c2c[nH]c3ccccc23)cc1OC	14.6µM*	u	-19.7%	-102.9%	-27.7%	8.2µM*
COc1ccc(-c2csc(NC(=O)c3c(C)noc3C)n2)cc1	14.6µM*	u	0.9%	0.1%	2.5%	23.1µM*
C=CCCC(=O)N1C[C@H]2CON(C)[C@H]2C[C@H]1c1ccc(Br)cc1	12.0%	-12.9%	-0.6%	-3.3%	5.5%	-0.4%
NS(=O)(=O)c1cccc(NC(=O)COC(=O)Cc2ccc(S(=O)(=O)N3CCCCC3)s2)c1	-0.9%	2.5%	-0.4%	-3.2%	7.6%	24.6%
CCc1nn2c(=O)cc(COc3ccc(/C=C(\C#N)C(=O)Nc4ccc(C)cc4)cc3)nc2s1	-6.8%	-5.7%	x	-18.8%	x	11.0%
CCCn1cc(CN2CCC(Cc3ccccc3)(C(=O)OCC)CC2)c(C)n1	u	-6.9%	-19.2%	7.4%	-24.4%	u
CC(=O)Nc1ccccc1N(CC(O)Cn1c2ccccc2c2ccccc21)S(=O)(=O)c1ccc(C)cc1 (centres undefined)	u	u	14.6µM*	-20.5%	u	18.4µM*
CSc1ccc(/C=C/C(=O)Nc2ccccc2)cc1	u	15.6%	u	-41.2%	u	-23.8%
Cc1ccc(C(=O)Nc2ccc(N3CCOCC3)c3nonc23)cc1[N+](=O)[O-]	u	-0.8%	-13.1%	-3.1%	-17.5%	u
COc1cc(-c2nc(-c3cccc(Cl)c3)c(-c3ccccc3)[nH]2)cc(OC)c1OC	18.4µM*	u	x	-24.0%	x	16.4µM*
COc1ccc2sc(NCc3ccccc3)nc2c1	-11.8%	-10.9%	-0.1%	-25.7%	3.6%	-9.6%
SMILES	DT40 TDP1 CPT	TGFb inhibitor	HT1080 IDH1KD tx	HepG2 viability	HT1080NT lethal	DT40 TDP1 no CPT
CCCCn1c(CCc2ccccc2)nc2cc3[nH]c(=O)c(C(C)C)nc3cc21	u	u	u	-34.3%	-9.2%	u
CCCCNC(=O)c1cnc2c(-c3ccc(OCC)c(OCC)c3)c(C)nn2c1-c1ccccc1	u	-0.9%	x	5.7%	x	-29.6%
O=[N+]([O-])c1ccc(-c2nc3ccc([N+](=O)[O-])cc3[nH]2)cc1	13µM*	u	u	-28.2%	u	9.2µM*
COc1cccc2c1OCC([C@@H]1C[C@H]3CN(Cc4cccc(Cl)c4)C(=O)[C@]34CCCN14)=C2	16.4µM*	-19.0%	-19.5%	-20.0%	-19.5%	u
COc1ccccc1NC(=O)Nc1nn(C)c2cccc(N(C)C)c12	14.6µM*	-6.8%	-13.6%	6.1%	-14.7%	16.4µM*
CCCCn1c(=O)[nH]c(=O)c2c1nc(-c1ccsc1)n2Cc1ccccc1	u	u	-29.3%	-0.3%	u	29.1µM*
CC1CCCCN1C(=O)c1cc2ccccc2cc1O (centres undefined)	-27.7%	-18.1%	-7.3%	-26.9%	-2.9%	u
Cc1ccc(Cn2ccn(Cc3ccc(C)cc3)c(=O)c2=O)cc1	-2.7%	x	x	0.6%	x	-10.2%
CSc1ncccc1C(=O)N1CCCC(CCC(=O)NCc2ccc(F)c(F)c2)C1 (centres undefined)	u	-1.9%	-6.8%	-0.2%	-11.6%	u
CN(C)CCCN(C(=O)c1cc(-c2cccs2)nc2ccccc12)c1nc2ccc(F)cc2s1	23.1µM*	u	20.6µM*	-112.7%	8.2µM*	13µM*
Cc1ccc(N=C2NC(=O)/C(=C/c3cccs3)S2)cc1C	13µM*	-0.4%	-14.9%	-31.4%	-10.2%	10.3µM*
COc1ccc(C(=O)N2CCN(c3ccccc3Cl)CC2)cc1S(=O)(=O)NC1CC1	u	-3.7%	-8.9%	-45.6%	-13.6%	4.11µM*
O=C(Nc1nc(-c2ccc(Br)cc2)ns1)c1ccccc1F	u	2.8%	x	-11.7%	x	-29.2%
COc1cc(CN2CCN(Cc3ccc(SC)cc3)CC2)cc(OC)c1O	-20.6%	-9.6%	8.9%	-2.4%	1.3%	-17.8%
CCOc1ccc(NC(=O)Cn2nnc(-c3ccccc3NC(=O)CC)n2)cc1	u	-9.7%	-24.6%	-21.1%	-13.3%	16.4µM*
NS(=O)(=O)c1ccc(CCn2c(=S)[nH]c3ccc(F)cc3c2=O)cc1	u	-13.2%	14.5%	1.7%	0.1%	u
